Consider ten molecules from PubChem BioAssay (NCATS).

Assay [1] can be described thus: qHTS of pediatric cancer cell lines to identify multiple opportunities for drug repurposing: Primary screen for LAN-5 cells (AID 1347100). Also: potency is read from the fitted curve at half-maximal effect. Put shortly: (§1)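 Cells (500-1,000/well) in growth media were settled 5 h at 37 degrees C, then given compounds for 48 h. Viability was read as CellTiter-Glo luminescence. Primary runs used MIPE at 11 points (0.78 nM-46 µM) and NPC at 8 points (0.59 nM-46 µM); follow-ups used 11 points.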

The nature of assay [2]: qHTS of pediatric cancer cell lines to identify multiple opportunities for drug repurposing: Primary screen for Rh18 cells (AID 1347102). Also: nearly all actives have a fitted effect of over 65% in size. Also: potency is read from the fitted curve at half-maximal effect. The gist of the method:
as §1
On the technique in general: In qHTS, concentration-response curves come from the screen itself.

Assay [3] in a line: qHTS of pediatric cancer cell lines to identify multiple opportunities for drug repurposing: Primary screen for OHS-50 cells (AID 1347103). Also: nearly all actives have a fitted effect of over 40% in size. Also: potency is read from the fitted curve at half-maximal effect. The gist of the method:
(§2)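 Cells (500-1,000/well) rested 5 h, then received compounds for 48 h; metabolically active cells were measured by CellTiter-Glo luminescence. Final concentrations spanned up to 46 µM (MIPE, 11-point) or 0.59 nM-46 µM (NPC, 8-point) in primary screens, 11-point in follow-ups.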

Assay [4] in a line: qHTS of pediatric cancer cell lines to identify multiple opportunities for drug repurposing: Primary screen for RD cells (AID 1347104). Also: nearly all actives have a fitted effect of over 55% in size. Also: potency is read from the fitted curve at half-maximal effect. Put shortly: (§3)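 Cells plated at 500-1,000/well in growth medium, compounds added after 5 h. MIPE tested at 11 points (from 0.78 nM), NPC at 8 points (from 0.59 nM). CellTiter-Glo luminescence after 48 h; concentration-response curves from primary screen.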

Assay [5] is described as follows: qHTS of pediatric cancer cell lines to identify multiple opportunities for drug repurposing: Primary screen for MG 63 (6-TG R) cells (AID 1347105). Also: nearly all actives have a fitted effect of over 50% in size. Also: potency is read from the fitted curve at half-maximal effect. The gist of the method: as §3
The nature of assay [6]: qHTS of pediatric cancer cell lines to identify multiple opportunities for drug repurposing: Primary screen for Rh30 cells (AID 1347107). Also: series mostly up to about 46 µM; nearly all actives have a fitted effect of over 75% in size. Put shortly:
as §1

Assay [7] can be described thus: qHTS of pediatric cancer cell lines to identify multiple opportunities for drug repurposing: Primary screen for Rh41 cells (AID 1347108). Also: nearly all actives have a fitted effect of over 70% in size. Also: potency is read from the fitted curve at half-maximal effect. The gist of the method: as §3
Assay [8] in a line: qHTS of pediatric cancer cell lines to identify multiple opportunities for drug repurposing: Confirmatory screen for NB1643 cells (AID 1347109). Also: potency is read from the fitted curve at half-maximal effect; nearly all actives have a fitted effect of over 45% in size. Put shortly: as §1
A short description of assay [9]: qHTS of pediatric cancer cell lines to identify multiple opportunities for drug repurposing: Confirmatory screen for A673 cells (AID 1347110).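 Also: potency is read from the fitted curve at half-maximal effect; cells exposed to compound for 48 h before the viability read; nearly all actives have a fitted effect of over 65% in size.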 The gist of the method: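 Forty-eight-hour viability assay. Follow-up compounds ran at 11-point dilutions; positive control bortezomib at 2.3 uM final, neutral control DMSO.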
Assay [10] can be described thus: qHTS of pediatric cancer cell lines to identify multiple opportunities for drug repurposing: Confirmatory screen for SK-N-MC cells (AID 1347111).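 Also: potency is read from the fitted curve at half-maximal effect; cells exposed to compound for 48 h before the readout; nearly all actives have a fitted effect of over 70% in size.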 Put shortly:
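Metabolically active cells were quantified by ATP-dependent luminescence (CellTiter-Glo, 15 min at room temperature) following 48 h treatment. Cells had been plated at 500-1,000 per well and settled for 5 h beforehand.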

The nature of assay [11]: qHTS of pediatric cancer cell lines to identify multiple opportunities for drug repurposing: Confirmatory screen for LAN-5 cells (AID 1347113). Also: potency is read from the fitted curve at half-maximal effect; nearly all actives have a fitted effect of over 65% in size. Put shortly: as §1
Assay [12] is described as follows: qHTS of pediatric cancer cell lines to identify multiple opportunities for drug repurposing: Confirmatory screen for DAOY cells (AID 1347114). Also: potency is read from the fitted curve at half-maximal effect; nearly all actives have a fitted effect of over 65% in size. The gist of the method:
(§4)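 Viability measured as metabolically active cells via CellTiter-Glo luminescence following 48 hours of compound exposure, 11-point dilutions in confirmatory testing. 500-1,000 cells/well plated 5 hours before dosing; controls were DMSO and 2.3 µM bortezomib.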

Assay [13] in a line: qHTS of pediatric cancer cell lines to identify multiple opportunities for drug repurposing: Confirmatory screen for SJ-GBM2 cells (AID 1347116). Also: potency is read from the fitted curve at half-maximal effect; nearly all actives have a fitted effect of over 60% in size. The gist of the method: as §4
Assay [14] can be described thus: qHTS of pediatric cancer cell lines to identify multiple opportunities for drug repurposing: Confirmatory screen for BT-37 cells (AID 1347117). Also: potency is read from the fitted curve at half-maximal effect; nearly all actives have a fitted effect of over 55% in size. The gist of the method:
as §1

The nature of assay [15]: qHTS of pediatric cancer cell lines to identify multiple opportunities for drug repurposing: Confirmatory screen for TC32 cells (AID 1347118). Put shortly: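 Luminescent CellTiter-Glo read-out of metabolically active TC32 cells after 48 h compound exposure. Primary: MIPE 11-point, 0.78 nM–46 µM; NPC 8-point, 0.59 nM–46 µM. Confirmatory: 11-point dilutions.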
Assay [16] can be described thus: qHTS of pediatric cancer cell lines to identify multiple opportunities for drug repurposing: Confirmatory screen for U-2 OS cells (AID 1347122). The gist of the method: as §1
Assay [17] can be described thus: qHTS of pediatric cancer cell lines to identify multiple opportunities for drug repurposing: Primary screen for control Hh wild type fibroblast cells (AID 1347106).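 Also: series mostly up to about 46 µM; a drop in luminescence marks cytotoxicity and a rise apparent proliferation; nearly all actives have a fitted effect of over 55% in size.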 Put shortly: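 Viability after 48 h compound treatment at 37C, 500-1,000 cells/well, read as ATP luminescence with CellTiter-Glo. Primary screens used 11-point (MIPE, 0.78 nM-46 µM) or 8-point (NPC, 0.59 nM-46 µM) final concentrations; follow-up screens used 11-point dilutions.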

Assay [18] in a line: qHTS of pediatric cancer cell lines to identify multiple opportunities for drug repurposing: Confirmatory screen for control Hh wild type fibroblast cells (AID 1347121). Also: nearly all actives have a fitted effect of over 70% in size. Also: potency is read from the fitted curve at half-maximal effect. The gist of the method: as §1
Assay [19] is described as follows: qHTS of pediatric cancer cell lines to identify multiple opportunities for drug repurposing: Primary screen for BT-12 cells (AID 1347101). Also: nearly all actives have a fitted effect of over 25% in size. Also: potency is read from the fitted curve at half-maximal effect. Put shortly:
as §2

Results filed as inconclusive are left out. Activity calls are given as the source filed them. Calls follow the shape of the dose curve; as a rule, active = well fitted curve in the direction sought with a large enough effect; inconclusive = small, poorly fitted or top-dose-only effect, or another doubt; inactive = no such curve, though single readings can be large; an effect the other way counts as inactive or inconclusive.

`CN(C)C1CCN(C(=O)c2ccc(NC(=O)Nc3nc(N4CCOCC4)nc(N4CCOCC4)n3)cc2)CC1`: the Potency is 187 nM (active) in assay [1]; 52.6 nM (active) in assay [2]; 21.7 nM (active) in assay [3]; 66.2 nM (active) in assay [4]; 93.5 nM (active) in [5]; 93.5 nM (active) in [7]. For the same molecule, the Potency in assay [8] is 928 nM (active); in [9] it was 73.7 nM (active); in [10] it was 208 nM (active); in assay [11], 261 nM (active); in [12] it was 14700 nM (active); in [13], 1470 nM (active). In addition, the Potency in assay [14] is 147 nM (active); in [15], 65.7 nM (active); in assay [16] it was 3690 nM (active). Further, the Potency entry in assay [6] is “inactive”.

Consider `O=C(CCN1CCN(C(=O)OCc2cc(Cl)cc(Cl)c2)CC1)c1ccc2[nH]c(=O)oc2c1`, for which the Potency entry in [1], in [2], in [3], in assay [4], in assay [5] and in assay [17] was “inactive” throughout. For the same molecule, the Potency entry in assay [6] is “inactive”.

As to `CCOc1ccc(Nc2nc(-c3c(C)nc4ccccn34)cs2)cc1`, the Potency was 1 nM (active) in assay [1]; 3.9 nM (active) in assay [3]; 131 nM (active) in [9]; 92.8 nM (active) in [10]; 1470 nM (active) in assay [11]; 46.5 nM (active) in assay [12]. Further, the Potency in assay [14] was 293 nM (active); in assay [15], 117 nM (active); in assay [16] it was 165 nM (active). Further, the Potency result in [2], in assay [4], in assay [5], in [17], in assay [6] and in assay [18] was “inactive” in each case.

Turning to `COC1CCC(N(C(=O)C2CCC(C)CC2)c2cc(C3=CCCCC3)sc2C(=O)O)CC1` (stereo not given), the Potency result in [1], in assay [19], in [3], in [5], in [17] and in assay [6] was “inactive” in each case.

Regarding `Cc1[nH]c(C=C2C(=O)Nc3ccc(S(=O)(=O)Cc4c(Cl)cccc4Cl)cc32)c(C)c1C(=O)N1CCC[C@H]1CN1CCCC1`, the Potency in assay [1] is 14800 nM (active); in assay [2], 14800 nM (active); in [3] it was 30600 nM (active); in [4], 18700 nM (active); in assay [5], 23500 nM (active); in assay [7], 18700 nM (active). Further, the Potency in assay [8] was 11700 nM (active); in assay [9], 13100 nM (active); in assay [10], 9270 nM (active); in assay [11] it was 9270 nM (active); in [14], 18500 nM (active); in assay [15], 11700 nM (active). In addition, in assay [18], the Potency was 32900 nM (active). For the same molecule, the Potency entry in assay [17] was “inactive”.

For `CC(=O)N(C)C1(c2ccccc2)CCN(CCC[C@]2(c3ccc(Cl)c(Cl)c3)CCCN(C(=O)c3ccccc3)C2)CC1`, the Potency is 23500 nM (active) in assay [1]; 27300 nM (active) in [19]; 24300 nM (active) in assay [3]; 18700 nM (active) in [4]; 18700 nM (active) in [7].

On to `CCN1CCC[C@H]1CNC(=O)c1cc(S(N)(=O)=O)ccc1OC`, for which the Potency entry in assay [1], in assay [19], in [3], in assay [4], in assay [5] and in [17] was “inactive” throughout. The Potency entry in assay [6] and in assay [7] was “inactive” each time.

`Cc1ccc([C@@H]2O[C@H](CO)[C@@H](O)[C@H](O)[C@@H]2O)cc1Cc1ccc(-c2ccc(F)cc2)s1`: the Potency result in assay [1], in assay [2], in assay [5] and in assay [17] was “inactive” in each case. In addition, the Potency in assay [3] was 34300 nM (active).

Consider `Cn1cc(C=C2C(=O)Nc3cccnc32)c2ccccc21`, for which the Potency entry in assay [1], in assay [19], in assay [5], in assay [17] and in assay [6] was “inactive” each time.

For `Cc1c[nH]c(C=C2C(=O)Nc3ccccc32)c1CCC(=O)O`, the Potency in [1] is 18700 nM (active). For the same molecule, the Potency result in [19], in assay [4] and in assay [5] was “inactive” throughout.
